Test results: the supplement of paper PMC7380943
± gives the standard deviation of the averaged measurements.

Key:
[1] = system: CLZ3 (HCA2 human fibroblast dual HR-NHEJ reporter); experiment: NHEJ repair efficiency (GFP+ cells) relative to control (log10 fold); higher = more non-homologous end joining; conditions: 5 µM; doxycycline 0.5 ug/mL
[2] = system: CLZ3 (HCA2 human fibroblast dual HR-NHEJ reporter); experiment: HR repair efficiency (tdTomato+ cells) relative to control (log10 fold); higher = more homologous recombination; conditions: 5 µM; doxycycline 0.5 ug/mL
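Wherever HR repair efficiency (tdTomato+ cells) relative to control is given: compound given one day before doxycycline, which switches on I-SceI endonuclease expression to create double-strand breaks within the integrated reporter.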
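Wherever NHEJ repair efficiency (GFP+ cells) relative to control is given: compound given one day ahead of doxycycline, which switches on I-SceI endonuclease to cut the chromosomally integrated reporter and create DSBs.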

| Structure (SMILES) | NHEJ repair efficiency (log10) [1] | HR repair efficiency (log10) [2] |
| --- | --- | --- |
| C[C@@H]1[C@H]2[C@H](O[C@@H]3O[C@H](CO)[C@@H](O)[C@H](O)[C@H]3O)OC=C(C(=O)O)[C@H]2C[C@@H]1O [Loganic Acid] | 0.0621 | 0.135 |
| CC(C)=CCC[C@](C)(O[C@@H]1O[C@H](CO[C@@H]2O[C@@H](CO)[C@H](O)[C@H]2O)[C@@H](O)[C@H](O)[C@H]1O)[C@H]1CC[C@]2(C)[C@@H]1[C@H](O)C[C@@H]1[C@@]3(C)CC[C@H](O[C@@H]4O[C@H](CO)[C@@H](O)[C@H](O)[C@H]4O[C@@H]4O[C@H](CO)[C@@H](O)[C@H](O)[C@H]4O)C(C)(C)[C@@H]3CC[C@]12C [Ginsenoside Rc] | 0.0541 | 0.0964 |
| C=C1C2CCC3(C4C[C@H]5C6(CCC[C@@]5(C)CN(CC)C46)[C@H]3[C@H]2O)[C@@H]1O [Bullatine A] | -0.197 | -0.165 |
| COc1ccc([C@@H]2OC[C@H]3[C@@H]2CO[C@@H]3c2ccc3c(c2)OCO3)cc1OC [Fargesin] | 0.0593 | 0.116 |
| COc1cc([C@@H]2[C@H]3CO[C@@]4(O)C(=O)[C@@H]2C=C([C@H]2Oc5cc(O)cc(O)c5C(=O)[C@@H]2O)[C@@H]34)ccc1O [Silydianin] | -0.0155 ± 0.092 | 0.076 ± 0.0068 |
| O=c1c(-c2ccc(O)cc2)coc2cc(O)ccc12 [Daidzein] | -0.0789 | -0.15 |
| CC1(C)O[C@H]1COc1c2ccoc2cc2oc(=O)ccc12 [Oxypeucedanin] | 0.0689 | 0.0078 |
| Cn1c(=O)c2c(ncn2CC(O)CO)n(C)c1=O (centres undefined) [Diprophylline] | 0.137 | 0.116 |
| C[C@@H]1O[C@@H](O[C@@H]2[C@@H](O)[C@H](OCCc3ccc(O)c(O)c3)O[C@H](COC(=O)/C=C/c3ccc(O)c(O)c3)[C@H]2O)[C@H](O)[C@H](O)[C@H]1O [Isoacteoside] | -0.112 | 0.017 |
| CC(C)=CCc1c(-c2ccc(O)cc2O)oc2c3c(cc(O)c2c1=O)OC(C)(C)C=C3 [Morusin] | 0.0648 | -0.298 |
| O=c1cc(-c2ccc(O)c(-c3c(O)cc(O)c4c(=O)cc(-c5ccc(O)cc5)oc34)c2)oc2cc(O)cc(O)c12 [Amentoflavone] | 0.0928 | 0.0831 |
| C/C1=C/CC[C@H](C)C(=O)C[C@@H](C(C)C)C(=O)C1 [Curdione] | -0.0258 | 0.0177 |
| CC1(C)CC[C@]2(C(=O)O)CC[C@]3(C)C(=CC[C@@H]4[C@@]5(C)CC[C@H](O)[C@@](C)(CO)[C@@H]5CC[C@]43C)[C@@H]2C1 [Hederagenin] | -0.021 | -0.0988 |
| C=C1C[C@]2(O)O[C@@]3(CC2=C(C)C)[C@@H](C)CC[C@@H]13 [Isocurcumenol] | -0.116 | -0.239 |
| O=c1c(O)c(-c2ccc(O)c(O)c2)oc2cc(O)cc(O)c12 [Quercetin] | -0.047 | 0.086 |
| COC(=O)C1=CO[C@@H](O)[C@@H]2C(CO)=CC[C@H]12 [Genipin] | -0.0273 | 0.00524 |
| C[C@@H]1O[C@@H](O[C@H]2[C@H](Oc3cc(O)c4c(c3)O[C@H](c3ccc(O)cc3)CC4=O)O[C@H](CO)[C@@H](O)[C@@H]2O)[C@H](O)[C@H](O)[C@H]1O [Naringin] | -0.127 | -0.0146 |
| C[C@@H]1CCCCCCCCCCCCC(=O)C1 [Muscone] | 0.1 | 0.229 |
| O=c1c(O)c(-c2ccc(O)cc2O)oc2cc(O)cc(O)c12 [Morin] | 0.0612 | 0.0351 |
| O=C1OC2(c3ccccc3Oc3ccccc32)c2ccccc21 [Fluoran] | 0.0054 | 0.0374 |
| C/C=C(/C)C(=O)O[C@@H]1[C@H](OC(=O)CC(C)C)c2c(ccc3ccc(=O)oc23)OC1(C)C [Praeruptorin C] | -0.0108 | 0.00182 |
| Cc1ccc(C(C)C)cc1O [Carvacrol] | -0.132 | -0.173 |
| O=C(O)[C@H]1O[C@@H](Oc2cc(O)c3c(=O)cc(-c4ccc(O)cc4)oc3c2)[C@H](O)[C@@H](O)[C@@H]1O [Apigenin-7-O-Glucronide] | -0.216 | 0.161 |
| C=C1CCC[C@]2(C)C[C@@H]3OC(=O)C(C)=C3C[C@@H]12 [Atractylenolide Ii] | -0.0767 | 0.118 |
| CCCCCCCCCCCCCCCC(=O)OC [Methyl Palmitate] | 0.0451 | 0.0601 |
| CC1CCC(C(C)C)C(O)C1 (centres undefined) [Menthol] | 0.0621 | -0.0345 |

| Structure (SMILES) | NHEJ repair efficiency (log10) [1] | HR repair efficiency (log10) [2] |
| --- | --- | --- |
| Cn1c(=O)c2c(ncn2CC2OCCO2)n(C)c1=O [Doxofylline] | 0.101 | 0.0399 |
| CC(C)=CCC[C@](C)(O)[C@H]1CC[C@]2(C)[C@@H]1[C@H](O)C[C@@H]1[C@@]3(C)CC[C@H](O[C@@H]4O[C@H](CO)[C@@H](O)[C@H](O)[C@H]4O[C@@H]4O[C@H](CO)[C@@H](O)[C@H](O)[C@H]4O)C(C)(C)[C@@H]3CC[C@]12C [R-Ginsenoside Rg3] | 0.0761 | -0.0174 |
| CC(C)=CC/C=C(\C)[C@H]1CC[C@]2(C)[C@@H]1[C@H](O)C[C@@H]1[C@@]3(C)CC[C@H](O[C@@H]4O[C@H](CO)[C@@H](O)[C@H](O)[C@H]4O[C@@H]4O[C@H](CO)[C@@H](O)[C@H](O)[C@H]4O)C(C)(C)[C@@H]3CC[C@]12C [Ginsenoside Rg5] | 0.0582 | 0.0507 |
| COc1c(O)cc2occ(-c3ccc(O)cc3)c(=O)c2c1O [Tectorigenin] | -0.0657 | -0.129 |
| O=C[C@H](O)[C@@H](O)[C@H](O)[C@H](O)CO[C@H]1O[C@H](CO[C@H]2O[C@H](CO)[C@H](O)[C@H](O)[C@H]2O)[C@H](O)[C@H](O)[C@H]1O [Manninotriose] | 0.0359 | 0.0215 |
| O=c1oc2c(O)cc(O)cc2c2oc3cc(O)c(O)cc3c12 [Isodemethylwedelolacton] | -0.0118 | 0.0907 |
| O=C1C[C@@H](c2ccccc2)Oc2cc(O)cc(O)c21 [Pinocembrin] | 0.123 | 0.0891 |
| C=CCc1ccc(O)c(-c2cc(CC=C)ccc2O)c1 [Magnolol] | 0.0133 | 0.105 |
| CC(C)=CCC[C@](C)(O[C@@H]1O[C@H](CO[C@@H]2O[C@H](CO)[C@@H](O)[C@H](O)[C@H]2O)[C@@H](O)[C@H](O)[C@H]1O)[C@H]1CC[C@]2(C)[C@@H]1[C@H](O)C[C@@H]1[C@@]3(C)CC[C@H](O[C@@H]4O[C@H](CO)[C@@H](O)[C@H](O)[C@H]4O)C(C)(C)[C@@H]3CC[C@]12C [Gypenoside Xvii] | 0.0522 | 0.00706 |
| COc1ccc([C@H]2OC[C@H]3[C@@H]2CO[C@H]3c2ccc(O[C@@H]3O[C@H](CO)[C@@H](O)[C@H](O)[C@H]3O)c(OC)c2)cc1OC [Phillyrin] | -0.0633 | -0.0538 |
| CC(C)=CCC[C@](C)(O[C@@H]1O[C@H](CO)[C@@H](O)[C@H](O)[C@H]1O)[C@H]1CC[C@]2(C)[C@@H]1[C@H](O)C[C@@H]1[C@@]3(C)CC[C@H](O)C(C)(C)[C@@H]3[C@@H](O[C@@H]3O[C@H](CO)[C@@H](O)[C@H](O)[C@H]3O[C@@H]3OC[C@@H](O)[C@H](O)[C@H]3O)C[C@]12C [Notoginsenoside R1] | -0.0455 | 0.0156 |
| COc1cc(-c2oc3cc(O)cc(O)c3c(=O)c2O[C@@H]2O[C@H](CO)[C@@H](O)[C@H](O)[C@H]2O[C@@H]2O[C@@H](C)[C@H](O)[C@@H](O)[C@H]2O)ccc1O [Isorhamnetin 3-O-Neohesperoside] | -0.0528 | -0.0275 |
| C[C@@H]1C(=O)O[C@H]2C[C@@]34O[C@@H]5OC(=O)[C@H](O)[C@@]56[C@H](C(C)(C)C)[C@H](O)C(OC3=O)[C@]64[C@]21O (some centres undefined) [Ginkgolide J] | 0.0205 | 0.076 |
| CC(C)=CCC/C(C)=C/C=C/C(C)=C/C=C/C(C)=C/C=C/C=C(C)/C=C/C=C(C)/C=C/C=C(\C)CCC=C(C)C [Lycopene] | -0.109 | 0.0372 |
| COC(=O)c1ccc(O)cc1 [Methylparaben] | 0.0529 | 0.0479 |
| COc1ccc(-c2oc3c(CC=C(C)C)c(O[C@@H]4O[C@H](CO)[C@@H](O)[C@H](O)[C@H]4O)cc(O)c3c(=O)c2O[C@@H]2O[C@@H](C)[C@H](O)[C@@H](O)[C@H]2O)cc1 [Icariine] | -0.13 | -0.0902 |
| O=c1cc(-c2ccccc2)oc2cc(O)cc(O)c12 [Chrysin] | 0.01 | -0.15 |
| O=C1O[C@H]2[C@@H]3OC(=O)c4cc(O)c(O)c(O)c4-c4c(O)c(O)c5oc(=O)c6c(c(O)c(O)c7oc(=O)c4c5c76)-c4c(cc(O)c(O)c4O)C(=O)OC[C@H]3OC(O)[C@@H]2OC(=O)c2cc(O)c(O)c(O)c2-c2c1cc(O)c(O)c2O (mixture of isomers) [Punicalagin] | -0.0664 | -0.254 |
| O=C(/C=C/c1ccc(O)c(O)c1)O[C@@H]1C[C@@](OC(=O)/C=C/c2ccc(O)c(O)c2)(C(=O)O)C[C@@H](O)[C@@H]1O [Cynarin (1,5-Di-O-caffeoylquinic acid)] | 0.0398 | 0.0943 |
| OCCc1ccc(O)cc1 [Tyrosol] | 0.117 | 0.306 |
| C[C@@H]1O[C@@H](OC[C@H]2O[C@@H](OCCc3ccc(O)c(O)c3)[C@H](O)[C@@H](O)[C@@H]2O)[C@H](O)[C@H](O)[C@H]1O [Forsythoside E] | -0.0418 | 0.0386 |
| CCCCCCCCCCCCCCCC(=O)O [Palmitic Acid] | 0.0513 | 0.0657 |
| O=C(/C=C/C=C/c1ccc2c(c1)OCO2)N1CCCCC1 [Piperine] | 0.0542 | 0.0832 |
| Cc1cc(O)c(C(=O)CCC(C)C)c(=O)o1 [Pogostone] | -0.0825 | -0.0091 |
| Cc1c(O)c(C)c2c(c1O)C(=O)C[C@@H](c1ccc(O)cc1)O2 [Farrerol] | -0.0045 | 0.437 |
| CC1(C)[C@@H](O[C@H]2O[C@H](C(=O)O)[C@@H](O)[C@H](O)[C@H]2O[C@@H]2O[C@H](C(=O)O)[C@@H](O)[C@H](O)[C@H]2O)CC[C@]2(C)[C@H]3C(=O)C=C4[C@@H]5C[C@@](C)(C(=O)O)CC[C@]5(C)CC[C@@]4(C)[C@]3(C)CC[C@@H]12 [Glycyrrhizic acid] | 0.142 | -0.0143 |
